Each structure is given as a SMILES string. Results filed as inconclusive are left out. Activity calls are given as the source filed them. Calls come from the whole dose curve; as a rule, active = well fitted inhibition curve with a large enough effect; inconclusive = small, poorly fitted or top-dose-only effect, or effect the other way; inactive = no such curve, though single readings can be large or run the other way.

This assay can be described thus: High Content Imaging Cell-Based qHTS for Inhibitors of the mTORC1 Signaling Pathway in MEF Cells (AID 2667).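 Note: Tsc2-/- p53-/- MEFs stably re-expressing wild-type Tsc2 exposed 24 h.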 To be noted: series mostly up to 38.3 µM. The source says:
NIH Molecular Libraries Probe Production Centers Network [MLPCN]
NIH Chemical Genomics Center [NCGC]
Assay Submitter (PI): Blenis, John; Hoffman, Greg; Harvard University
NCGC Assay Overview: The mammalian target of rapamycin (mTOR) is an intracellular serine/threonine kinase Aberrant regulation of mTOR signaling plays a causative role in a number of human diseases, including cancer, benign tumors such as lymphangioleiomyomatosis (LAM) and Tuberous Sclerosis Complex (TSC), and metabolic diseases such as diabetes and obesity. This project aims to identify inhibitors of ribosomal protein S6 (rpS6) phosphorylation. The phosphorylation of rpS6 is a key event downstream of mTOR activation. The assay uses a phospho-specific antibody of phospho-rpS6 to detect inhibitors of mTOR activation. Mutations in the Tsc1 and Tsc2 genes are the underlying genetic lesions responsible for TSC, causing constitutive activation of the mTORC1 pathway and leading to profound effects on cell metabolism. Aberrant metabolism in cancer has recently received significant attention as a target to develop therapeutic agents in the treatment of cancer.1 As Tsc2-/- cells have lost the ability to respond to energy and growth factor deprivation, these cells are unable to properly down regulate cellular biosynthetic processes in response to metabolic stress, and are thus extremely sensitive to glucose deprivation-induced death.2 A central goal of this project is to explore the unique cell survival and metabolic properties of cells with Tsc1 or Tsc2 by screening for compounds that selectively target the Tsc2-/- MEFs by screening both Tsc2-/- and WT MEF cell lines. We hope to better understand these aspects of TSC physiology in order to exploit them for therapeutic benefit.
NCGC IN Cell Assay Protocol:
For quantitative high throughput analysis of mTORC1 signaling, we developed a cell-based assay for immuno-fluorescence based detection of rpS6 phosphorylation on the Acumen Explorer that will be used a platform for the primary small molecule screen. Mouse embryonic fibroblasts (MEFs) are cultured in 1536-well plates using DMEM + 10% FBS. Twenty-four hrs after plating, test compounds (solubilized in DMSO) are delivered and incubated with the cells for 24 hrs at 37 degree Celsius. Following the incubation, media with compound is aspirated and the cells are fixed in 4% paraformaldehyde (PFA) containing PBS + 0.2% TX-100. Next, PFA is aspirated, cells are washed two times with PBS plus 0.2% TX-100 and the cells are blocked for 1 hr at room temperature (blocking buffer: LiCOR Blocking Buffer plus 0.2% TX-100). This is followed by aspiration and staining with Alexa-488 conjugated-phospho-rpS6 Ser235/236 antibody for 2 hours at room temperature (Cell Signaling Technology # 4803, 1:50 dilution in blocking buffer). Cells are washed two times with PBS plus 0.2% TX-100, and stained with 10 uM propidium iodide (PI) for 20-25 minutes for cell number measurement (1:500 dilution of Hoescht staining is also added for IN Cell imaging). Active wells which are selected (based on Acumen results) are imaged on the IN Cell 1000 (GE Healthcare) using the D360/40X and HQ480/40X excitation filters for the Hoechst and Alexa-488 cytoplasmic stains, respectively. The fluorescence emission filters used were HQ460/40M and HQ535/50M for the Hoechst and Alexa-488 cytoplasmic stains, respectively. The normalized phospho-S6 staining is calculated as the ratio of […] for the single concentration rapamycin control ([…] nM) and DMSO columns. […] Inhibition of the pathway is defined based on the normalized phospho-S6 intensity in rapamycin treated cells. Each treatment is reported as the % positive cells in the well, where thresholds are defined by selecting wells with the highest and lowest signal and differentiating between the % non-active and % active populations. […]
(In general: In qHTS, concentration-response curves come from the screen itself.)
For the compound `O=C1NC(=O)/C(=C/c2ccc3c(c2)OC(F)(F)O3)S1`, the compound was classed as inactive. Under `COC(=O)C1=CO[C@@H](O)[C@@H]2C(CO)=CC[C@H]12` stands “inactive”; under `Brc1ccc([C@H]2CN3CCSC3=N2)cc1`, “inactive”; under `C[N+](C)(C)CCO`, “inactive”.

As for `NC(N)=NCCCCN=C(N)N`, the compound was called inactive.

Turning to `Cc1nn(-c2ccccc2)c(C)c1/C=N/N1CCN(Cc2ccccc2)CC1`, the compound was called inactive. Under `CN(C)c1cc2c(Nc3ccc4c(cnn4Cc4ccccc4)c3)ncnc2cn1` stands “inactive”.

With `Nc1ncnc2n[nH]c(Nc3ccc(F)cc3)c12`, the compound was classed as inactive. As to `COc1ccccc1N1CCN(CCN2C(=O)CC3(CCCC3)CC2=O)CC1`, the result was inactive. For `CCN(CC)CCNC(=O)c1ccc(NS(C)(=O)=O)cc1`, the result was inactive. The value for `Cn1cnc2c(NCc3ccccc3)nc(NCCO)nc21` was “inactive”. With `O=C1NC(c2cccc([N+](=O)[O-])c2)=CCN1c1ccccc1O`, the result was inactive.

For the compound `N[C@@H](Cn1ccc(=O)c(O)c1)C(=O)O`, the compound was called inactive.

The record behind these values is PubChem BioAssay (NCATS).
